# Bioassay records deposited in PubChem by National Center for Advancing Translational Sciences (NCATS).
# BAZ2B block: inhibitors of human BAZ2B bromodomain; Q9UIF8; AlphaScreen BAZ2B-H3K14Ac peptide displacement; Potency, µM (series often up to 114 µM), for inactives: at the highest dose activity change, negative = inhibition, actives largely listed as inhibitors; hit rate 4.4% among 360,000; AID 504333; note: % is set by controls: 0 for no effect and ±100 for the full control effect; nearly all actives have a fitted effect of over 60% in size
#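 In this displacement format the biotinylated H3(5-23) peptide acetylated at Lys14 serves as ligand at 50 nM, with BAZ2B at 50 nM in PBS pH 7.4 containing 0.01% Tween-20. Donor and acceptor beads are 10 ug/mL final.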
# JMJD2A Tudor inh: JMJD2A Tudor domain (human) inhibition | O75164 | Potency, µM (doses to about 114 µM), for inactives: at the top dose activity change, negative = inhibition, actives largely listed as inhibitors | hit rate 4.4% among 390,000 | AlphaScreen JMJD2A-Tudor / H3K4me3 peptide binding; note: % is set by controls: 0 for no effect and ±100 for the full control effect; nearly all actives have a fitted effect of over 50% in size
# Target sequence (O75164 whole entry, looked up, the tested form may be a part): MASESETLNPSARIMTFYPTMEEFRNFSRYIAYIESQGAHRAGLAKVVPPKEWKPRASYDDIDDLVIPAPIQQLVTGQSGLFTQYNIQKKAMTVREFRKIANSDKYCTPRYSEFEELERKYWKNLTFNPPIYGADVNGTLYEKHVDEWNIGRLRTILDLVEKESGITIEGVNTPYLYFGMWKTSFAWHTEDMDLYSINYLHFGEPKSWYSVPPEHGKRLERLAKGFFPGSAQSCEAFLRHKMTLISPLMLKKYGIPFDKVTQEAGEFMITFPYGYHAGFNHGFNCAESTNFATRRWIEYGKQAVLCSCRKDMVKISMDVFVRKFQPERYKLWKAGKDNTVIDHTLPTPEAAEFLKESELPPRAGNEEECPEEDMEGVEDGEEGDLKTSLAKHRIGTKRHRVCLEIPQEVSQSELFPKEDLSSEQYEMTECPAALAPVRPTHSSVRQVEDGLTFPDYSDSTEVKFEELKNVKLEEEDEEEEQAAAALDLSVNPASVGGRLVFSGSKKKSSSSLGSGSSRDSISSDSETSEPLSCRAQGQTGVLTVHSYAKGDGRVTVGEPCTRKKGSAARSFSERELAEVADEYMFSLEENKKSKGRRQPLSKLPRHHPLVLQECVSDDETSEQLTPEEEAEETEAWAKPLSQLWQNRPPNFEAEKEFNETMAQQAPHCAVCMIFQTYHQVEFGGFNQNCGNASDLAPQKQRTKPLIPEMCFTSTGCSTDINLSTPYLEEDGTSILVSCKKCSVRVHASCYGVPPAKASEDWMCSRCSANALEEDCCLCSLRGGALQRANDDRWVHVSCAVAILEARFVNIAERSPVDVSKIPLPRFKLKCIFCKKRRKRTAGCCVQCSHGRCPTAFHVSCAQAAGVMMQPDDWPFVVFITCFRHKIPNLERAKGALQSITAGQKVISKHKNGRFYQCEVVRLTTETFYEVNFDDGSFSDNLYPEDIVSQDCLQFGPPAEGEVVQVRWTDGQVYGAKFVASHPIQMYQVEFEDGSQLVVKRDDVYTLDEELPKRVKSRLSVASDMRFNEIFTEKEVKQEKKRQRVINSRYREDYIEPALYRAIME
# L3MBTL1 block: L3MBTL1 (human) inhibition; Potency, µM (titrated, usually from 57.1 µM), for the others: top-dose activity, negative = inhibition, most hits filed as inhibitors; hit rate 0.66% among 230,000; AlphaScreen L3MBTL1–H3K9me1 peptide binding; Q9Y468; note: % is set by controls: 0 for no effect and ±100 for the full control effect; nearly all actives have a fitted effect of over 60% in size
#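 L3MBTL1 (50 nM) pre-complexed 30 min with biotinylated H3(1-15)K9me1 peptide (75 nM), then compounds added for 30 min at room temperature; AlphaScreen streptavidin donor/nickel chelate acceptor beads (10 ug/mL final) read after 30 min dark incubation.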
# HP1b chromo inh: HP1-beta chromodomain-methylated histone interaction inhibition. P83916. Potency, µM (series often up to 114 µM), inactives show at the highest dose activity change, negative = inhibition, actives largely listed as inhibitors. AID 540317. hit rate 0.56% among 390,000. AlphaScreen HP1-beta / biotin-H3K9me3 peptide binding; note: nearly all actives have a fitted effect of over 70% in size
#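 AlphaScreen: HP1-beta (50 nM) preformed 30 min with biotin-H3(1-18)K9me3 peptide (50 nM) in PBS pH 7.4, 0.01% Tween-20. Compound added for 30 min at RT, then streptavidin donor/nickel chelate acceptor beads (10 ug/mL) for 30 min.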
# Sfp PPTase inh: inhibitors of Bacillus subtilis Sfp phosphopantetheinyl transferase; Q9F4F7; Biochemical Sfp PPTase activity, qHTS; Potency, µM, inactives show largest response in the series, negative = inhibition, actives largely listed as inhibitors; hit rate 3.5% among 310,000;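 note: the enzyme is Sfp with the accession as filed and its product quenches rhodamine fluorescence; 0% = enzyme reaction without inhibitor and -100% = no enzyme wells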
#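 Reaction rates are the 30-min fluorescence difference (ex 525, em 598 nm) in wells containing 15 nM Sfp, 5 uM rhodamine-CoA and 12.5 uM BHQ-2-YbbR at pH 7.6 with 10 mM MgCl2.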
# G9a inh: inhibitors of human histone lysine methyltransferase G9a. G9a H3K9 monomethylation, AlphaScreen, 2 h. AID 504332. hit rate 8.8% among 350,000. Potency, µM (highest dose often 102 µM), for inactives: at the top dose activity, negative = inhibition, hits mostly inhibitors; note: % is set by controls: 0 for no effect and ±100 for the full control effect; nearly all actives have a fitted effect of over 75% in size
#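 Enzyme 20 nM + cpd, 15 min RT; add b-H3K9 pep 500 nM / SAM 20 uM; 2 h RT; anti-H3K9me1 Ab 0.5 ug/mL + SA donor / anti-rabbit acceptor beads 20 ug/mL each, 10 min; AlphaScreen read.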
# An asterisk follows results filed as active; ? = inconclusive; . = not tested or not shown; ! = not active in a repeat; [ ] = another dose, or the depositor's remark. Rows were chosen to be rich in hits. Some 12% of all compounds tested hit in one or more screens of this group. Calls come from the whole dose curve; as a rule, active = well fitted curve in the direction sought with a large enough effect; inconclusive = small, poorly fitted or top-dose-only effect, or another doubt; inactive = no such curve, though single readings can be large; an effect the other way counts as inactive or inconclusive. Potency is the fitted concentration of half-maximal effect.
SMILES,BAZ2B block,JMJD2A Tudor inh,L3MBTL1 block,HP1b chromo inh,Sfp PPTase inh,G9a inh
CCCC(=O)Nc1ccc(Cl)c(NC(=S)NC(=O)c2ccco2)c1,-3.6%,-21.2%,7.3%,26.4%,2.9%,50.1µM*
COC(=O)c1cc(NC(=O)c2nccnc2C(=O)O)cc(C(=O)OC)c1,-39.0%,56.2µM*,.,30.6%,56.2µM*,44.7µM*
Cc1csc2nc(COC(=O)c3ccccc3NC(=O)c3ccc(C(C)(C)C)cc3)cc(=O)n12,-14.9%,-12.9%,.,24.0%,.,15.5%[59 µM]
Cc1cccc(C(=O)NC2C(=O)NNC2c2ccc(Cl)cc2)c1 (stereo not given),.,-28.5%,.,11.0%,-11.5%,15.8µM*
Nc1nc(N2CCCCC2)nc2ccccc12,-4.2%,-5.7%,4.7%,25.2%,4.1%,50.1µM*
CN(C)c1ccc(-n2c(CCC(=O)O)ccc2-c2ccccc2)cc1,28.2µM*,50.1µM*,.,?,.,11.2µM*
O=C1C(O)=C(O)C(=O)C(O)=C1O,.,.,.,.,28.2µM*,6.31µM*!
CCOc1[nH]n(-c2ccccc2)c(=O)c1C=Nc1ccc(C(=O)OC)cc1,-30.3%,-19.7%,3.6%,40.9%,3.5%,?
O=C(/C=C/c1ccc(Cl)cc1)Nc1nccs1,-8.3%,-19.6%,-6.9%,28.2%,7.5%,-1.7%
COc1ccccc1CN(C)CC(=O)Nc1cccc2ccccc12,1.6%,-4.9%,.,18.8%,17.4%,50.1µM*
COCCNc1ccc(-c2nc(-c3ccccn3)no2)cc1[N+](=O)[O-],0.9%,-4.3%,.,42.8%,.,-2.9%[59 µM]
CC1CCC(NCC(=O)Nc2cccc(S(N)(=O)=O)c2)CC1 (stereo not given),79.4µM*,22.4µM*,0.4%,-31.0%,-26.5%,10µM*
O=C1COc2ccc(S(=O)(=O)N3CCCC3)cc2N1,6.9%,-0.7%,.,19.0%,6.6%,-3.3%[59 µM]
CC(c1ccccc1)C1OCC(C[N+]2(C)CCCCC2)O1 (stereo not given),-18.9%,56.2µM*,.,?,6.1%,?
CCN(CC)CCCN1C(=O)C(=O)/C(=C(/O)c2ccc(OC)c(Cl)c2)C1c1ccco1 (stereo not given),2.9%,.,35.8%,.,?,44.7µM*
CCC(=O)Nc1cc2c(cc1Cl)-c1ccccc1C2,.,-11.6%,.,11.7%,.,.
O=C(c1ccccc1F)N1CCCc2ccccc21,-10.4%,-8.5%,.,28.6%,-1.5%,.
CCCc1cc(=O)[nH]c(SCC(=O)CSc2nc(CCC)cc(=O)[nH]2)n1,-1.7%,5.2%,5.6%,44.1%,56.2µM*,56.2µM*
COC(=O)[C@@]1(Cc2ccc(OC)cc2)[C@H]2c3cc(C(=O)N(C)C)n(Cc4ccccn4)c3C[C@H]2CN1C(=O)c1ccccc1,.,.,.,.,-10.3%,.
CC12CCC(C(=O)N(CCCN3CCN(Cc4ccccc4)CC3)C1=O)C2(C)C (stereo not given),50.1µM*,?,-4.3%,4.6%,11.5%,?
O=S(=O)(Nc1cccc2cccnc12)c1ccccc1Br,.,-11.0%,.,31.9%,.,.
CCCCC1(C)OC(=O)C(=Cc2ccc(N(C)C)cc2)C(=O)O1 (stereo not given),?,-28.9%,-2.5%,-0.9%,16.5%,3.5%[12.7 µM]
CC(C)(C)c1cc(CCC(=O)N2CCC2)cc(C(C)(C)C)c1O,89.1µM*,-6.0%,.,30.7%,5.5%,100.1%
CC(=O)Nc1nnc(S(=O)(=O)N2CCN(c3ccc(Cl)cc3[N+](=O)[O-])CC2)s1,-32.0%,-8.0%,.,-0.4%,11.4%,8.1%
CCn1c(=O)c2cc(C(=O)Nc3cccc(C(F)(F)F)c3)sc2c2ccccc21,-8.6%,1.7%,.,31.9%,.,-3.0%[59 µM]
SMILES,BAZ2B block,JMJD2A Tudor inh,L3MBTL1 block,HP1b chromo inh,Sfp PPTase inh,G9a inh
C/C(CCN1CCCCc2nc(C)c(C)cc21)=N\O[C@H](C)c1cn([C@H](CO)Cc2ccccc2)nn1,-12.7%,.,-0.8%,.,-8.6%,56.2µM*
Cc1nn2c(=O)cc(COc3ccc(/C=C(\C#N)C(=O)Nc4ccc(F)cc4)cc3)nc2s1,-23.5%,-7.3%,.,63.8%,.,4.3%[59 µM]
Cc1ccc(-n2[nH]c(C)c(/C=N/NC(=O)c3ccc(O)cc3O)c2=O)cc1,28.2µM*,31.6µM*,.,21.7%,8.8%,-13.5%
O=C(CCNC(=O)c1ccc([N+](=O)[O-])cc1)NC1CCCc2ccccc21 (stereo not given),-0.7%,-7.6%,2.3%,7.0%,.,-5.5%
Cc1nc(NCCCn2ccnc2)c2ccccc2n1,-8.6%,89.1µM*,5.1%,20.6%,-15.1%,-0.8%[59 µM]
O=C(CN1N=C(c2ccc(Cl)cc2)CCC1=O)NCc1ccc(F)cc1,2.0%,-13.5%,.,16.5%,.,5.5%[59 µM]
Cc1ccccc1Nc1cc(C(=O)NCc2cccs2)c2ccccc2n1,.,-5.0%,.,62.6%,.,18.4%[59 µM]
CC(C)c1ccc(N2C(=NC(=O)C3CC3)SC3CS(=O)(=O)CC32)cc1 (stereo not given),-15.9%,-8.3%,.,39.9%,9.1%,6.4%
Nc1ccccc1Nc1ccccc1,44.7µM*,44.7µM*,-3.0%,?,-26.5%,.
O=C(/C=C/Nc1ccc(F)c(F)c1)c1cccs1,1.3%,-19.5%,-2.1%,31.4%,-10.2%,44.7µM*
CCOC(=O)C(C)Sc1nc2c(c(=O)[nH]c(=O)n2C)n1C/C=C(/C)Cl (stereo not given),-5.0%,?,-6.5%,-80.1%,22.4µM*,7.08µM*
COc1ccc(/C=C/c2ccccc2)cc1C1C2C=CCCC2(C)C(=O)N1Cc1ccccc1 (stereo not given),.,-26.2%,.,16.5%,?,.
C=CCn1c(SCC(=O)c2cccs2)nnc1-c1cccc(OC)c1,0.1%,89.1µM*,.,26.1%,-29.9%,?
